# According to ChEMBL document CHEMBL2218924, “A broad activity screen in support of a chemogenomic map for kinase signalling research and drug discovery” (Biochem J, 2013):
# Legend:
# [1] = biological target: Platelet-derived growth factor receptor alpha (Homo sapiens) (UniProt P16234); settings: at 1 µM
# [2] = biological target: Platelet-derived growth factor receptor alpha (Homo sapiens) (UniProt P16234); settings: at 10 µM
# [3] = biological target: Platelet-derived growth factor receptor beta (Homo sapiens) (UniProt P09619); settings: at 1 µM
# [4] = biological target: Platelet-derived growth factor receptor beta (Homo sapiens) (UniProt P09619); settings: at 10 µM
# [5] = biological target: T1, 3-phosphoinositide-dependent protein kinase 1 (Homo sapiens) (UniProt O15530); settings: at 1 µM
# T1 sequence (whole entry): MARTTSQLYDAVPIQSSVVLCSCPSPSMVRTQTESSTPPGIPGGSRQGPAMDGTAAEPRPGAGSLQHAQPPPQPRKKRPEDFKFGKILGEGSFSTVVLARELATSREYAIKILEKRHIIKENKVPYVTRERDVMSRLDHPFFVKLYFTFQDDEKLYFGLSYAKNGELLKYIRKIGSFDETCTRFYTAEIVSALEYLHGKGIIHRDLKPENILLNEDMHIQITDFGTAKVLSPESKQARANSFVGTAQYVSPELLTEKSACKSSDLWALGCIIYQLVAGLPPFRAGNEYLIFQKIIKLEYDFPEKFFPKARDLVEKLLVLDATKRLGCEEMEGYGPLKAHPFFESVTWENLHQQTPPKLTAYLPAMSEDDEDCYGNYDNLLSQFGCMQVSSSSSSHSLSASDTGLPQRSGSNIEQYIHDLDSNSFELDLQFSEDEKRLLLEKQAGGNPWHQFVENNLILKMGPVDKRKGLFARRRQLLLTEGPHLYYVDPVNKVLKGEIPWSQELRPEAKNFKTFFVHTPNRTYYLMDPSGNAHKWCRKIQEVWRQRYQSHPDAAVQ
# [6] = biological target: T1, 3-phosphoinositide-dependent protein kinase 1 (Homo sapiens); settings: at 10 µM
# [7] = biological target: cAMP-dependent protein kinase catalytic subunit alpha (Homo sapiens) (UniProt P17612); settings: at 1 µM
# [8] = biological target: cAMP-dependent protein kinase catalytic subunit alpha (Homo sapiens) (UniProt P17612); settings: at 10 µM
# [9] = biological target: RAC-gamma serine/threonine-protein kinase (Homo sapiens) (UniProt Q9Y243); settings: at 1 µM
# [10] = biological target: RAC-gamma serine/threonine-protein kinase (Homo sapiens) (UniProt Q9Y243); settings: at 10 µM
# Sequence of RAC-gamma serine/threonine-protein kinase (Homo sapiens) (Q9Y243 whole entry): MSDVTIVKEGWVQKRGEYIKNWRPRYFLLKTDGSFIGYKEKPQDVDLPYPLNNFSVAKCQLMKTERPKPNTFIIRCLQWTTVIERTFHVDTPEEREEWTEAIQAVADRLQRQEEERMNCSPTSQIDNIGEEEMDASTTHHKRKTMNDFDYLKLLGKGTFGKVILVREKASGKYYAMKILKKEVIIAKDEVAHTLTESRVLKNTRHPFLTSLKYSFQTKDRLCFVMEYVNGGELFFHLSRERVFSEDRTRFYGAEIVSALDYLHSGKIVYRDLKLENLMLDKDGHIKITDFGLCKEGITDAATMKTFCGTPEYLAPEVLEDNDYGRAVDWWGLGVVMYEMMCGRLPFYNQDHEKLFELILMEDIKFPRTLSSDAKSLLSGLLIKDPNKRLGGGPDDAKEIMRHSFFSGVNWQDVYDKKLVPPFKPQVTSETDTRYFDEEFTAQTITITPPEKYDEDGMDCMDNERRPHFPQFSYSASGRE
# Sequence of Platelet-derived growth factor receptor beta (Homo sapiens) (P09619 whole entry): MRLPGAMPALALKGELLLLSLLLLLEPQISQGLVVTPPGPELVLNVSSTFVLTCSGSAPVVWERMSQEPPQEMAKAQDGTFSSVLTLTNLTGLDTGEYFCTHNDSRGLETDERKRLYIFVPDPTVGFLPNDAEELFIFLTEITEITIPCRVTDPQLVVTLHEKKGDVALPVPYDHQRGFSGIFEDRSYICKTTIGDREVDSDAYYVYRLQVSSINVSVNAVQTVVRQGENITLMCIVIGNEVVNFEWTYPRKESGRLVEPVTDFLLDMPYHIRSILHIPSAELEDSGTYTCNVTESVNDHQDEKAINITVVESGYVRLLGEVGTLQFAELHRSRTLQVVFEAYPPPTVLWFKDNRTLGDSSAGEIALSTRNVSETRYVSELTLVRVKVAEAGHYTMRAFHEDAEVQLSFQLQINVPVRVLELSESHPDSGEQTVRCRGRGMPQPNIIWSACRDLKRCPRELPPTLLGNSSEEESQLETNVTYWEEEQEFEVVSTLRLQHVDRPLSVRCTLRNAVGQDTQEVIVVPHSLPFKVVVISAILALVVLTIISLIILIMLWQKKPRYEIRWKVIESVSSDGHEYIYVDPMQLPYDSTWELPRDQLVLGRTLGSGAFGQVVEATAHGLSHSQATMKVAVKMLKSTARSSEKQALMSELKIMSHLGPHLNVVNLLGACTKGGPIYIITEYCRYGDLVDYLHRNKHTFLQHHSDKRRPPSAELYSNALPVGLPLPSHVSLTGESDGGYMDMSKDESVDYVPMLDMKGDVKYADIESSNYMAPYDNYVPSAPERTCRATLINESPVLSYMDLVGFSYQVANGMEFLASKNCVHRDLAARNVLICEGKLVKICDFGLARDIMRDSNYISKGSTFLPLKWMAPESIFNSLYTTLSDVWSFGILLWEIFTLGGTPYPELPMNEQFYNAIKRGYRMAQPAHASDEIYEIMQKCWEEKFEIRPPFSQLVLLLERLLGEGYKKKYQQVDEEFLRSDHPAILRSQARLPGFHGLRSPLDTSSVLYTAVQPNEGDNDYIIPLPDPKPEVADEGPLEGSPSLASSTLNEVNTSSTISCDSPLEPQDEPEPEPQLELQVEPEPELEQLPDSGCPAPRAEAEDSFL
# Sequence of Platelet-derived growth factor receptor alpha (Homo sapiens) (P16234 whole entry): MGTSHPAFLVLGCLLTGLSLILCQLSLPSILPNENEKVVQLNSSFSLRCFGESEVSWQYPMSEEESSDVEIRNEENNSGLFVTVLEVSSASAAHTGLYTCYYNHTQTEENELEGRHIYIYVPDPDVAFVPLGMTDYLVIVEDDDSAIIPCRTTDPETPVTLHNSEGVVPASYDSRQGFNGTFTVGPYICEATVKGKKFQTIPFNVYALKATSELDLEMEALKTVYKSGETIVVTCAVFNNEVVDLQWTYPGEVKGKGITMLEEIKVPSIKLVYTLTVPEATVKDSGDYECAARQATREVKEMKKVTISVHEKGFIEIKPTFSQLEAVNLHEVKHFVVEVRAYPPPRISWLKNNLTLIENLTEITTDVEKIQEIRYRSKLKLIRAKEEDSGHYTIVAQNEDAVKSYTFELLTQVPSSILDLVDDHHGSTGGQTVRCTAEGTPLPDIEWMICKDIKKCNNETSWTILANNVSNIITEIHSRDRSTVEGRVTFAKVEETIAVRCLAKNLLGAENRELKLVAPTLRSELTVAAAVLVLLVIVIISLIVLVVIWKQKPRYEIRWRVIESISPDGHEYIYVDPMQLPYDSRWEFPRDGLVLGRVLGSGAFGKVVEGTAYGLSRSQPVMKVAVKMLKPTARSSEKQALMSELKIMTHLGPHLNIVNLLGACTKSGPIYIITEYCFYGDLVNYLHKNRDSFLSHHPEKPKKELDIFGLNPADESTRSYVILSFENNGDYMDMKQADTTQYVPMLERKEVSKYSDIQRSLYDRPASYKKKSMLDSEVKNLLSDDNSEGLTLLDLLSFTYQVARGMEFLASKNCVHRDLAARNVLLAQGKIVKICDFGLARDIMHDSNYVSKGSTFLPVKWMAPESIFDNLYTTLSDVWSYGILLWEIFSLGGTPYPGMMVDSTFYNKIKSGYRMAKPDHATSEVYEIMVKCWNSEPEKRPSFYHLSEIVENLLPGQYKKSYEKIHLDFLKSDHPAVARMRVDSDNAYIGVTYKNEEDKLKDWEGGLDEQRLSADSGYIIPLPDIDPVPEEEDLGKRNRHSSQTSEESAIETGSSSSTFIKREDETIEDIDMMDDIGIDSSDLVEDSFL
SMILES,residual activity [1],residual activity [2],residual activity [3],residual activity [4],residual activity [5],residual activity [6],residual activity [7],residual activity [8],residual activity [9],residual activity [10]
COc1ccc(OC)c2c(=S)c3ccccc3[nH]c12,109%,108%,99%,102%,96%,96%,87%,94%,89%,84%
COc1cc2ncnc(Nc3ccc(O)c(Br)c3)c2cc1OC,103%,78%,105%,83%,97%,76%,88%,90%,101%,80%
CNc1cc2c(Nc3cccc(Br)c3)ncnc2cn1,122%,107%,109%,113%,100%,64%,102%,98%,104%,93%
N#C/C(=C(\N)Sc1ccc(N)cc1)c1ccccc1C(F)(F)F,112%,113%,98%,102%,98%,87%,79%,80%,96%,86%
Cn1cnc2cc3c(Nc4cccc(Br)c4)ncnc3cc21,108%,79%,103%,81%,106%,92%,99%,75%,101%,96%
CCN(CC)CCCCN1c2ccccc2Oc2ccc(Cl)cc21,126%,104%,119%,108%,131%,138%,95%,147%,126%,113%
Nc1nc(Nc2ccc(S(N)(=O)=O)cc2)nn1C(=S)Nc1c(F)cccc1F,82%,39%,83%,24%,3%,0%,53%,16%,,
Cc1ccc(S(=O)(=O)/C=C/C#N)cc1,100%,109%,104%,107%,105%,108%,102%,102%,108%,85%
CO[C@H]1[C@@H](OC)C[C@H](C)[C@@H](OC)C2=CC(=O)C=C(NC(=O)/C(C)=C/C=C/[C@H](OC)[C@@H](OC(N)=O)/C(C)=C/[C@@H]1C)C2=O,114%,107%,108%,80%,112%,96%,79%,70%,94%,75%
Cc1nc(-c2ccccc2)c(-c2ccncc2)o1,89%,83%,99%,92%,114%,102%,94%,85%,118%,88%
CC(C)n1cnc2c(NCc3ccccc3)nc(NCCCO)nc21,105%,107%,98%,94%,107%,104%,98%,99%,104%,90%
Cc1nc2cc3nc(-c4cccs4)cnc3cc2n1C,78%,15%,97%,46%,109%,109%,104%,106%,112%,102%
O=C1NC(=O)/C(=C\c2ccc3nccnc3c2)S1,116%,109%,97%,106%,111%,98%,71%,70%,98%,85%
CC(=O)O/N=C1\C(=C2\C(=O)Nc3cc(Br)ccc32)Nc2ccccc21,102%,79%,86%,52%,91%,67%,86%,93%,98%,79%
O=C(Nc1cccc(Nc2cc(Nc3cccc(C(F)(F)F)c3)ncn2)c1)C1CC1,110%,109%,98%,93%,93%,87%,103%,112%,90%,96%
COc1cc2ncnc(Nc3ccc(Oc4ccccc4)cc3)c2cc1OC,79%,42%,102%,83%,109%,120%,92%,134%,92%,106%
O=C1c2ccccc2-[n+]2ccc3c([nH]c4ccccc43)c21,107%,103%,110%,102%,100%,102%,94%,98%,112%,87%
CCC(=O)Nc1ccc2ncnc(Nc3cccc(Br)c3)c2c1,117%,91%,96%,92%,111%,107%,88%,102%,102%,99%

SMILES,residual activity [1],residual activity [2],residual activity [3],residual activity [4],residual activity [5],residual activity [6],residual activity [7],residual activity [8],residual activity [9],residual activity [10]
O=C(Nc1cccc(Nc2nccc(Nc3cccc(C(F)(F)F)c3)n2)c1)C1CC1,107%,88%,99%,70%,100%,93%,75%,106%,89%,67%
Nc1ccc2ncnc(NCCc3ccc(Oc4ccccc4)cc3)c2c1,87%,43%,97%,95%,104%,109%,103%,124%,99%,76%
Nc1n[nH]c2nnc(-c3c(-c4ccccc4)nn4ccccc34)cc12,105%,100%,97%,99%,102%,94%,97%,77%,99%,82%
COc1ccc(CNc2nc(N(CCO)CCO)nc3c2ncn3C(C)C)cc1,101%,102%,93%,100%,100%,100%,93%,85%,72%,69%
Oc1c2ccccc2c2c3c(cccc13)N=N2,108%,86%,99%,96%,72%,19%,89%,73%,89%,66%
Oc1n[nH]c2nnc(-c3c(-c4ccccc4)nn4ccccc34)cc12,103%,110%,103%,110%,85%,70%,86%,101%,96%,84%
CC[n+]1c(/C=C/N(C)c2ccccc2)n(-c2ccccc2)c2ccc(-c3nc4ccccc4s3)cc21,117%,94%,103%,125%,121%,149%,110%,146%,105%,65%
O=C1NC(=O)c2c1c1c3ccccc3[nH]c1c1[nH]c3cc(Br)ccc3c21,101%,95%,89%,76%,75%,29%,97%,101%,75%,77%
CN(C)c1ccc(/C=C2\C(=O)Nc3ccccc32)cc1,79%,14%,101%,30%,114%,92%,89%,86%,96%,100%
O=C1NC(=O)c2cc(Nc3ccc(F)cc3)c(Nc3ccc(F)cc3)cc21,115%,107%,109%,95%,106%,110%,100%,82%,98%,65%
CC#CC(=O)Nc1cc2c(Nc3ccc(F)c(Cl)c3)ncnc2cn1,113%,42%,105%,86%,102%,100%,99%,77%,93%,91%
O=C1Nc2ccc(Br)cc2/C1=C\c1cc2c([nH]1)CCCC2,34%,23%,74%,51%,109%,99%,108%,80%,105%,
N#Cc1cnc2cnc(NCc3cccnc3)cc2c1Nc1ccc(F)c(Cl)c1,97%,54%,119%,88%,45%,41%,5%,1%,,
Oc1ccc(Nc2nc(-c3ccc(Cl)cc3)cs2)cc1,87%,83%,117%,137%,115%,102%,100%,129%,123%,104%
Nc1cccc(-c2cc3c(Oc4cccc(O)c4)ncnc3[nH]2)c1,48%,10%,48%,8%,92%,40%,94%,85%,,
O=C1Nc2cc(Br)ccc2/C1=C1/Nc2ccccc2/C1=N\O,30%,6%,36%,11%,42%,37%,89%,97%,83%,83%
CC(C)n1cnc2/c(=N/c3cccc(Cl)c3)nc(NCCO)[nH]c21,105%,107%,108%,113%,96%,81%,96%,89%,95%,76%
